The text below walks through data of PubChem BioAssay (NCATS).

Unmarked numbers belong to inactive results. Records with an inconclusive call do not appear. Activity calls are given as the source filed them. Unless noted, calls come from the whole dose curve; as a rule, active = well fitted curve in the direction sought with a large enough effect; inconclusive = small, poorly fitted or top-dose-only effect, or another doubt; inactive = no such curve, though single readings can be large; an effect the other way counts as inactive or inconclusive.

In experiment [1] the target is T1, Hexokinase-4 (Homo sapiens) + Glucokinase regulatory protein (Homo sapiens) (UniProt P35557+Q14397). The experiment is described as follows: qHTS assay for inhibitors of recombinant human GCK-GKRP interaction: ADP-Glo assay (AID 743206).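 Note: plate controls were DMSO plus enzyme for no effect and no enzyme for full effect.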 Summed up: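 GST-GCK and FLAG-GKRP (15 nM each in the dispensed mix, with 2 uM S6P) react with 0.4 mM ATP and 5 mM glucose (final) in Hepes pH 7.6 for 60 min at room temperature. ADP is measured by ADP-Glo luminescence.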
T1 sequence (P35557 whole entry, looked up): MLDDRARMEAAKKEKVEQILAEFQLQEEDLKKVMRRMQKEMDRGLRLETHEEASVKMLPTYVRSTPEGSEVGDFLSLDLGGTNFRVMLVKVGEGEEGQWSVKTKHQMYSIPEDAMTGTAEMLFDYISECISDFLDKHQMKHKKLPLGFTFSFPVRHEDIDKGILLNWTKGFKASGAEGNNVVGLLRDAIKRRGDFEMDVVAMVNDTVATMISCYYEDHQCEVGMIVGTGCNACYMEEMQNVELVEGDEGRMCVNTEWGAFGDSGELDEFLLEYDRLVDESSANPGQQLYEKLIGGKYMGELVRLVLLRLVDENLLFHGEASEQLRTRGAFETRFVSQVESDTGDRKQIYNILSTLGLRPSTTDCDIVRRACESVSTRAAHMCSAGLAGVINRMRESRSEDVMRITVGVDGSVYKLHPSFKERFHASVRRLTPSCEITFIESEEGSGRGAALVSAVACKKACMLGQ
T1 sequence (Q14397 whole entry, looked up): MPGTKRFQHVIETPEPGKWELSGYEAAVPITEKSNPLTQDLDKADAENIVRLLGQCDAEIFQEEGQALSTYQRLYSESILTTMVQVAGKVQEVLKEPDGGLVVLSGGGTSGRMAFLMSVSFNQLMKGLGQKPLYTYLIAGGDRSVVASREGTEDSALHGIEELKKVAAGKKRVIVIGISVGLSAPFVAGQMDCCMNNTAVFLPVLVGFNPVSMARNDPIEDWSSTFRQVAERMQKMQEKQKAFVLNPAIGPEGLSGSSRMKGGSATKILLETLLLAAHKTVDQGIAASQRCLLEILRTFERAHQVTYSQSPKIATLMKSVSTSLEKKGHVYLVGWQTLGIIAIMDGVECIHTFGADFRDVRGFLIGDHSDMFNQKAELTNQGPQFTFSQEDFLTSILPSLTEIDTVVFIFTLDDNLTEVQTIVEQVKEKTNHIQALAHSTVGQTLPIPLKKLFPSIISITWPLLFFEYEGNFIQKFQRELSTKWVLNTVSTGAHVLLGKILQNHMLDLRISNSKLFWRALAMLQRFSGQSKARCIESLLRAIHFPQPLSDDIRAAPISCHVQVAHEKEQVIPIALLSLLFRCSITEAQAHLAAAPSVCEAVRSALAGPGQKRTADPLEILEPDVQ

The target in experiment [2] is T1, Hexokinase-4 (Homo sapiens) + Glucokinase regulatory protein (Homo sapiens). The experiment in a line: qHTS assay for inhibitors of recombinant human GCK-GKRP interaction: HTRF assay (AID 743207).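 Note: 0% = DMSO with GCK present and -100% = DMSO wells lacking GCK.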 The method in brief:
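5 nM GST-GCK + 5 nM FLAG-GKRP + 2 uM S6P, pH 7.1 buffer (25 mM Hepes, 2 mM MgCl2, 25 mM KCl, 1 mM DTT, Tween/BSA); pin-transferred cpd; anti-FLAG XL665/anti-GST K; 60 min RT; HTRF.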

Experiment [3] can be described thus: qHTS Assay for Identifying Gametocytocidal Compounds (AID 743244).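 Note: % is set by controls: 0 for no effect and ±100 for the full control effect; actives lower the fluorescent signal which means gametocytes are killed.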 To be noted: P. falciparum 3D7 stage III-V gametocytes, alamarBlue, 72 h; max response: active compounds read low. The method in brief:
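Viability read-out was resazurin reduction (alamarBlue, 24 h) measured at Ex 525/Em 598 nm. Beforehand, late-stage (III-V) 3D7 P. falciparum gametocytes at 20,000 cells/well were incubated with compound 72 h at 37C under 5% CO2.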
Background: qHTS replaces the single test concentration by a dilution series.

A short description of experiment [4]: qHTS assay for measurement of the activity of small molecule inhibitors on Zika virus induced Caspase-3 activity in human iPSC derived neural progenitor cells (hNPCs) (AID 1224857). Note: nearly all actives have a fitted effect of over 65% in size. Note: potency is the fitted concentration of half-maximal effect. Summed up: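 Percent inhibition of virus-induced caspase-3/7 luminescence (Caspase-Glo), scaled between uninfected cells and Zika-infected cells. hNPCs received compound 1 hr before ZIKV at 2 FFU/cell, with 6 hours infection at 37 C.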

Experiment [5] can be described thus: qHTS assay for measurement of the activity of small molecule inhibitors on Zika virus induced Caspase-3 activity in human astrocytoma cells (AID 1224859). Note: potency is the fitted concentration of half-maximal effect. The method in brief:
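Luminescent caspase-3/7 read-out (30 min reagent, room temperature) in human SNB-19 cells infected 6 h with ZIKV (2 FFU/cell) after 1 h compound pre-incubation; Data were normalised to uninfected and infected wells.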

Experiment [6] in a line: Natriuretic polypeptide receptor (hNpr1) antagonism - Pilot counterscreen GloSensor control cell line (AID 1347045; calls by dose curve; note: potency is the fitted concentration of half-maximal effect). Summed up: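 HEK293 cells carrying the GloSensor cGMP sensor (GIP/pGS-40F) were loaded with 2% GloSensor reagent for 2 h, exposed to compounds for 30 min, and then stimulated with 50 uM sodium nitroprusside for 20 min at room temperature.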
The target of experiment [7] is Atrial natriuretic peptide receptor 2 (Homo sapiens) (UniProt P20594). The experiment is described as follows: Natriuretic polypeptide receptor (hNpr2) antagonism - Pilot subtype selectivity assay (AID 1347050; calls by dose curve; note: potency is the fitted concentration of half-maximal effect). Summed up: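 HEK293 cells expressing hNpr2 and a GloSensor cGMP luciferase sensor, 1500/well, preloaded 2 h with 2% GloSensor reagent, compound 30 min, then 1 nM hNppC for 20 min. Antagonism from luminescence after versus baseline pre-read; LOPAC in 1:5 titrations.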
Atrial natriuretic peptide receptor 2 (Homo sapiens), sequence (P20594 whole entry, looked up): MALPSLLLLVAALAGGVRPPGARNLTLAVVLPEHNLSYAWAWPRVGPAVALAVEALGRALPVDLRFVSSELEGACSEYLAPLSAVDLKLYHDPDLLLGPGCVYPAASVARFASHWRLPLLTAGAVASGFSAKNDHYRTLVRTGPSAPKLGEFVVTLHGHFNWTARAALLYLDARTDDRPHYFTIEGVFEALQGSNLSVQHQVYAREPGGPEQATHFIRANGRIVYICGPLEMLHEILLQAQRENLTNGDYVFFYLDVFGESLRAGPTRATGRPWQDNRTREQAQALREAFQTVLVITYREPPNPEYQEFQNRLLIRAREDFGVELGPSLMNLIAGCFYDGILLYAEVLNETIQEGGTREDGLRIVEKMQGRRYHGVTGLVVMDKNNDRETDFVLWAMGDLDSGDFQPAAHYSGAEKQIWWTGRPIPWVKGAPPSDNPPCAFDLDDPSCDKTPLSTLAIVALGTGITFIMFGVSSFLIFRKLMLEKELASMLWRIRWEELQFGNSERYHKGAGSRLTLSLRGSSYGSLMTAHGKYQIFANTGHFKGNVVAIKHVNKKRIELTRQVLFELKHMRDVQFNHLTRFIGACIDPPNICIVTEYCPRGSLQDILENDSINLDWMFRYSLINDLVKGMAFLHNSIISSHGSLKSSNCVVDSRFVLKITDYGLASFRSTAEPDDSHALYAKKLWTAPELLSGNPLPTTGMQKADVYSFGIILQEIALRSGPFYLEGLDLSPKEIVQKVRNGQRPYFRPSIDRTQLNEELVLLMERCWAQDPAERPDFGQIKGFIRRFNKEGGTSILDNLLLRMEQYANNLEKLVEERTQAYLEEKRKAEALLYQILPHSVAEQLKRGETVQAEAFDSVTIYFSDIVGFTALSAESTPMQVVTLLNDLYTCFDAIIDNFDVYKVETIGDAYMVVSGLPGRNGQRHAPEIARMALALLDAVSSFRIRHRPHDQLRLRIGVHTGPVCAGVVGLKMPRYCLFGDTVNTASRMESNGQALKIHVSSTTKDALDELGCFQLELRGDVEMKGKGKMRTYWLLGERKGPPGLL

Experiment [8] in a line: NS1 protein of Zika virus - qHTS assay to identify small molecule inhibitors in human HEK 293 cells (AID 1347053).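 Note: series mostly up to about 46 µM; plate controls were infected untreated cells for no effect and uninfected cells for full effect; nearly all actives have a fitted effect of over 55% in size.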 The method in brief:
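HEK 293; 20 h pre-culture, 37 C/5% CO2; cpd 1 h pre-infection; ZIKV MR766, MOI = 0.5, 24 h, 37 C; TR-FRET NS1 readout (two anti-NS1 Abs); norm. to no-virus vs infected.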

In experiment [9] the target is Atrial natriuretic peptide receptor 1 (Homo sapiens) (UniProt P16066). The experiment is described as follows: Natriuretic polypeptide receptor (hNpr1) antagonism - Pilot screen (AID 1347049; calls by dose curve;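 note: agonist-evoked cGMP luminescence read 20 min after hNppA addition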; note: potency is the fitted concentration of half-maximal effect). The method in brief:
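HEK293 cells expressing hNpr1 and GloSensor cGMP luciferase, 1500/well, loaded with 2% GloSensor reagent 2 h, compound 30 min at room temperature; luminescence read before and 20 min after 0.1 nM hNppA stimulation.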

Atrial natriuretic peptide receptor 1 (Homo sapiens), sequence (P16066 whole entry, looked up): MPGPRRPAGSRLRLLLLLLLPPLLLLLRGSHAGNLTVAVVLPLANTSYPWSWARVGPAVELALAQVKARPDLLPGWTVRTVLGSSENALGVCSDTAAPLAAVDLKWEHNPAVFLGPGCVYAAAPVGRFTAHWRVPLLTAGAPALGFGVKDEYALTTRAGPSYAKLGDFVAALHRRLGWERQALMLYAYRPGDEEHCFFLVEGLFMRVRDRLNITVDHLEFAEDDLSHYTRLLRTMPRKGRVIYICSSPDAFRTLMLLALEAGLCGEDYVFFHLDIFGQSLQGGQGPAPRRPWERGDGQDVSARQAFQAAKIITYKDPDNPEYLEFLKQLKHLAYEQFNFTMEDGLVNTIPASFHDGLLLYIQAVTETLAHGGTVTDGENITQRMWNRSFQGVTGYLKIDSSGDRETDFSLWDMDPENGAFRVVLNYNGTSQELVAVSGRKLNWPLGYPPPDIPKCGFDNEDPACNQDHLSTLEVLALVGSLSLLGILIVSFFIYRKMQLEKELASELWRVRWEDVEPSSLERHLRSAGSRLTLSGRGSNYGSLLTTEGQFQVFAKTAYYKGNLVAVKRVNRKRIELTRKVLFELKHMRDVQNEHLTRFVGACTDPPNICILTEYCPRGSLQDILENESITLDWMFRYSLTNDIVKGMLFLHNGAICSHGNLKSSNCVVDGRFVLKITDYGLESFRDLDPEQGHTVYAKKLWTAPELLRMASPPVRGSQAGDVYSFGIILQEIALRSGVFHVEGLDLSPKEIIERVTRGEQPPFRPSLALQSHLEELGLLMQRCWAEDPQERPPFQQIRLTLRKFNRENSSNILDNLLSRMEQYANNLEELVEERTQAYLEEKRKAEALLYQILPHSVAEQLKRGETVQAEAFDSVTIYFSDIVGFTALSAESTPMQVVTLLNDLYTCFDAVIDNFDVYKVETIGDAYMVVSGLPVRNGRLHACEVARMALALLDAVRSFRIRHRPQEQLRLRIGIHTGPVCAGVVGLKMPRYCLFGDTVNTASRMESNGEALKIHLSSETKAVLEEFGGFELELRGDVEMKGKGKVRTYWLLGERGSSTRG

As to `NC1(C(=O)O)CCCCC1`, the Potency entry in [1], in [2], in [4], in experiment [5], in experiment [6] and in experiment [7] was “inactive” in each case. Further, in experiment [8], the Potency result is “inactive”. Further, the max response in experiment [3] is 26.2%.
Turning to `Nc1ccc(-c2ccc3ccccc3n2)cc1`, the Potency result in experiment [1], in experiment [2] and in [8] was “inactive” throughout. The Potency in [4] is 7.08 µM (active); in experiment [5] it was 7.08 µM (active); in experiment [6] it was 14.7 µM (active); in [7], 16.5 µM (active).
For `Oc1ccc(/C=C/c2ccc(/C=C/c3ccc(O)cc3)c(Br)c2)cc1`, the Potency result in [1], in experiment [2], in experiment [4], in experiment [5], in [6] and in experiment [7] was “inactive” each time. Also, the Potency entry in experiment [8] is “inactive”.
Turning to `COc1ccc(-c2cc3ncc(C)n3c(Nc3ncccc3C(N)=O)n2)cc1OC`, the Potency result in [1], in experiment [2], in [4], in experiment [5], in [6] and in experiment [7] was “inactive” in each case. Also, the Potency result in experiment [8] is “inactive”. Also, the max response in experiment [3] was 12.4%.
Take `CC(C)(C)c1cc(/C=C(\C#N)C(N)=S)cc(C(C)(C)C)c1O`: the Potency result in [1], in experiment [2], in experiment [4] and in [5] was “inactive” each time. In [3], the max response is 6.59%. Also, the Potency in experiment [6] is 1.17 µM (active); in experiment [9], 3.38 µM (active).
Turning to `COC1(C2=NCCN2)COc2ccccc2O1` (stereo unspecified), the Potency result in experiment [2], in experiment [4], in [5], in experiment [6], in [7] and in experiment [8] was “inactive” throughout.
On to `O=C(OCCN1CCOCC1)C1(c2ccccc2)CCCCC1`, for which the Potency result in experiment [1], in experiment [2], in experiment [4], in [5], in experiment [6] and in [9] was “inactive” each time. Moreover, in [3], the max response is 16.2%.
Consider `NC(=Nc1ccccc1)NC(=O)c1nc(Cl)c(N)nc1N`, for which the Potency entry in experiment [1], in experiment [2], in experiment [4], in experiment [5], in experiment [6] and in experiment [7] was “inactive” in each case. Further, in experiment [8], the Potency result is “inactive”. The max response in experiment [3] is 12.9%.
Consider `COc1ccc(CCn2nnnc2C2(c3ccc(C)cc3)CC2)cc1`, for which the Potency entry in [1], in experiment [2], in experiment [4], in experiment [5], in [6] and in experiment [7] was “inactive” in each case. Besides, the Potency result in experiment [8] is “inactive”.
For the compound `CCCCCCCCCCCCCCCCCCOC[C@H](COP(=O)([O-])OCC[N+](C)(C)C)OC`, the Potency result in experiment [1], in experiment [2], in experiment [4], in experiment [5] and in experiment [8] was “inactive” each time. In [3], the max response is 10.4%. The Potency in [6] was 14.7 µM (active); in experiment [7], 8.26 µM (active).
For the compound `O=C(O)C1=CCNCC1`, the Potency entry in experiment [1], in experiment [4], in experiment [5], in experiment [6], in experiment [7] and in [8] was “inactive” throughout. Moreover, the max response in experiment [3] is 2.03%.
Regarding `O=C1NC(=O)c2cc(Nc3ccccc3)c(Nc3ccccc3)cc21`, the Potency entry in experiment [1], in [2], in experiment [4], in experiment [5], in experiment [6] and in experiment [7] was “inactive” throughout. In [8], the Potency entry was “inactive”. Besides, the max response in experiment [3] is 5.21%.
Consider `N[C@H](C(=O)O)[C@H](O)C(=O)O`, for which the Potency entry in [2], in experiment [4], in experiment [5], in [6], in experiment [7] and in experiment [8] was “inactive” in each case. For the same compound, the max response in experiment [3] was 13.2%.
As to `N[C@@H](Cc1ccc(F)cc1)C(=O)O`, the Potency result in experiment [1], in [2], in experiment [4], in experiment [5], in experiment [6] and in experiment [7] was “inactive” each time. The Potency result in experiment [8] was “inactive”. The max response in experiment [3] is 19.5%.
`CCC1(O)CC2CN(CCc3c([nH]c4ccccc34)[C@@](C(=O)OC)(c3cc4c(cc3OC)N(C=O)C3[C@]45CCN4CC=C[C@@](CC)([C@@H](OC(C)=O)[C@]3(O)C(=O)OC)[C@H]45)C2)C1` (stereo partly specified): the Potency result in [1], in experiment [2], in experiment [4], in [5], in [6] and in experiment [9] was “inactive” in each case.
Consider `CCN1C(=O)C=CC1=O`, for which the Potency entry in [2], in [4], in experiment [5], in [6] and in experiment [9] was “inactive” in each case. Moreover, the max response in experiment [3] is 14.2%.
As to `CC1CCN=C(N)S1` (stereo unspecified), the Potency entry in experiment [1], in experiment [2], in experiment [4], in [5], in [6] and in experiment [7] was “inactive” in each case. The Potency entry in experiment [8] is “inactive”. In addition, the max response in experiment [3] was -7.18%.
As to `C=C1C[C@@]23CC[C@H]4[C@@](C)(CCC[C@@]4(C)C(=O)OC4OC(CO)C(O)C(O)C4O)[C@@H]2CC[C@]1(OC1OC(CO)C(O)C(O)C1OC1OC(CO)C(O)C(O)C1O)C3` (stereo partly specified), the Potency result in [1], in experiment [2], in experiment [4], in [5], in experiment [6] and in experiment [7] was “inactive” each time. Further, the Potency entry in experiment [8] was “inactive”.
With `CCCCCCC(=O)OC1CC(C)(C)NC(C)(C)C1`, the Potency entry in experiment [1], in [2], in [4], in experiment [5], in [6] and in experiment [7] was “inactive” in each case. Moreover, in experiment [8], the Potency entry was “inactive”. The max response in experiment [3] was -4.67%.
Turning to `NC1(C(=O)O)CC1`, the Potency result in [1], in [2], in experiment [4], in [5], in experiment [6] and in [7] was “inactive” in each case. Besides, the Potency entry in experiment [8] is “inactive”. For the same compound, in [3], the max response was 4.84%.
Consider `CCN(CC)CCOC(=O)c1cc(Cl)c(N)cc1OC`, for which the Potency entry in experiment [1], in [2], in [4], in [5], in [9] and in experiment [7] was “inactive” in each case. Also, the Potency result in [8] was “inactive”. Also, the max response in experiment [3] is 40.4%.
As to `NC(N)=NC(N)=Nc1ccccc1`, the Potency entry in [1], in [2], in experiment [4], in experiment [5], in experiment [9] and in experiment [8] was “inactive” in each case.
As for `OC[C@H]1O[C@@H](n2cnc3cncnc32)[C@H](O)[C@@H]1O`, the Potency result in [2], in [4], in [5], in experiment [7] and in [8] was “inactive” each time. Besides, the max response in experiment [3] was 19.7%.
As to `c1ccc2nc(C3=NCCN3)ccc2c1`, the Potency result in experiment [2], in experiment [4], in experiment [5], in [6] and in experiment [8] was “inactive” in each case. Also, in [3], the max response is 12%.
`C=C1C(=O)O[C@@H]2[C@H]3O[C@]3(C)CCC=C(C)CC[C@@H]12`: the Potency result in experiment [2], in experiment [4] and in experiment [5] was “inactive” throughout. Also, the values for the Potency in experiment [6] and in experiment [7] were 18.5 µM (active) and 11.7 µM (active), respectively.
Take `CC(N)(Cc1ccc(O)cc1)C(=O)O` (stereo unspecified): the Potency entry in experiment [1], in experiment [2], in experiment [4], in experiment [5], in experiment [9] and in experiment [7] was “inactive” throughout. Besides, in experiment [8], the Potency entry was “inactive”. In [3], the max response is -28.2%.
Consider `CSC(N)=NCCC[C@H](N)C(=O)O`, for which the Potency result in experiment [1], in [2], in experiment [4], in experiment [5] and in experiment [6] was “inactive” each time. Besides, the max response in experiment [3] was 9.52%.
